# Reference: the supplement of paper PMC8728848
# This is one part of a sample in which the strongest signals are shown more often than they occur.
# B1: CFEM-PPm (Pichia pastoris), F2QPV1 (protein)
# chain: AVATPPACLLACAAEVVKESSDCDALNNIQCICENEGSAIHACLESTCPDGLSSTALQSFEDVCE
# Key:
# Assay in all cases: glycan array binding signal (z-score within array); higher = stronger binding
# Details in all cases: glycan notation: IUPAC condensed, linker removed
# [1] = molecular target: Fuc(a1-2)Gal(b1-3)GlcNAc(b1-2)Man(a1-3)[Fuc(a1-2)Gal(b1-3)GlcNAc(b1-2)Man(a1-6)]Man(b1-4)GlcNAc(b1-4)GlcNAc
# Outline: (§1)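 Glycan array data came from 3228 arrays in the Consortium for Functional Glycomics database, and only arrays with an available protein sequence were kept. Glycan names were put into IUPAC-condensed notation, and columns mapping to the same glycan were averaged. The binding signal is a within-array Z-score, averaged across arrays of one protein sequence run at different concentrations or buffers and across linkers. A negative Z-score can be read as non-binding.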
# [2] = molecular target: Fuc(a1-2)Gal(b1-4)GlcNAc(b1-3)GalNAc
# Outline: as §1
# [3] = molecular target: Fuc(a1-2)[GalNAc(a1-3)]Gal(b1-4)[Fuc(a1-3)]GlcNAc(b1-3)GalNAc
# Outline: as §1
# [4] = molecular target: Fuc(a1-3)GlcNAc
# Outline: as §1
# [5] = molecular target: Gal(a1-2)Gal
# Outline: as §1
# [6] = molecular target: Gal(a1-3)Gal(b1-3)GlcNAc(b1-2)Man(a1-3)[Gal(a1-3)Gal(b1-3)GlcNAc(b1-2)Man(a1-6)]Man(b1-4)GlcNAc(b1-4)GlcNAc
# Outline: as §1
# [7] = molecular target: Gal(a1-3)Gal(b1-3)[Fuc(a1-4)]GlcNAc(b1-2)Man(a1-3)[Gal(a1-3)Gal(b1-3)[Fuc(a1-4)]GlcNAc(b1-2)Man(a1-6)]Man(b1-4)GlcNAc(b1-4)GlcNAc
# Outline: as §1
# [8] = molecular target: Gal(a1-3)Gal(b1-4)GlcNAc(b1-3)GalNAc
# Outline: as §1
# [9] = molecular target: Gal(a1-3)Gal(b1-4)[Fuc(a1-3)]GlcNAc
# Outline: as §1
# [10] = molecular target: Gal(b1-3)Gal
# Outline: as §1
# [11] = molecular target: Gal(b1-3)Gal(b1-4)GlcNAc
# Outline: as §1
# [12] = molecular target: Gal(b1-3)GalNAc
# Outline: as §1
# [13] = molecular target: Gal(b1-3)GalNAc(a1-3)[Fuc(a1-2)]Gal(b1-4)Glc
# Outline: as §1
# [14] = molecular target: Gal(b1-3)GalNAc(a1-3)[Fuc(a1-2)]Gal(b1-4)GlcNAc
# Outline: as §1
# [15] = molecular target: Gal(b1-3)GalNAc(b1-3)Gal
# Outline: as §1
# [16] = molecular target: Gal(b1-3)GalNAc(b1-4)Gal(b1-4)Glc
# Outline: as §1
# [17] = molecular target: Gal(b1-3)GlcNAc(b1-2)[Gal(b1-3)GlcNAc(b1-6)]Man(a1-6)[Gal(b1-3)GlcNAc(b1-2)Man(a1-3)]Man(b1-4)GlcNAc(b1-4)GlcNAc
# Outline: as §1
# [18] = molecular target: Gal(b1-3)GlcNAc(b1-3)Gal(b1-4)GlcNAc(b1-2)Man(a1-3)[Gal(b1-3)GlcNAc(b1-3)Gal(b1-4)GlcNAc(b1-2)Man(a1-6)]Man(b1-4)GlcNAc(b1-4)GlcNAc
# Outline: as §1
# [19] = molecular target: Gal(b1-3)GlcNAc(b1-3)Gal(b1-4)GlcNAc(b1-6)[Gal(b1-3)GlcNAc(b1-3)]Gal(b1-4)Glc
# Outline: as §1
# [20] = molecular target: Gal(b1-3)GlcNAc(b1-6)Gal(b1-4)GlcNAc
# Outline: as §1
# [21] = molecular target: Gal(b1-3)[Fuc(a1-4)]GlcNAc(b1-3)Gal(b1-3)[Fuc(a1-4)]GlcNAc
# Outline: as §1
# [22] = molecular target: Gal(b1-3)[Neu5Ac(a2-6)]GalNAc
# Outline: as §1
# [23] = molecular target: Gal(b1-4)Glc
# Outline: as §1
# [24] = molecular target: Gal(b1-4)GlcNAc
# Outline: as §1
# [25] = molecular target: Gal(b1-4)GlcNAc(b1-3)Gal(b1-4)GlcNAc(b1-2)Man(a1-3)[Gal(b1-4)GlcNAc(b1-3)Gal(b1-4)GlcNAc(b1-2)Man(a1-6)]Man(b1-4)GlcNAc(b1-4)GlcNAc
# Outline: as §1
# [26] = molecular target: Gal(b1-4)GlcNAc(b1-3)Gal(b1-4)GlcNAc(b1-2)Man(a1-3)[Gal(b1-4)GlcNAc(b1-3)Gal(b1-4)GlcNAc(b1-2)Man(a1-6)]Man(b1-4)GlcNAc(b1-4)[Fuc(a1-6)]GlcNAc
# Outline: as §1
binder,measurement,setting,value
B1,glycan array binding signal (z-score),[1],-0.289
same,glycan array binding signal (z-score),[2],1.77
same,glycan array binding signal (z-score),[3],3.4
same,glycan array binding signal (z-score),[4],-0.301
same,glycan array binding signal (z-score),[5],-0.447
same,glycan array binding signal (z-score),[6],0.425
same,glycan array binding signal (z-score),[7],-0.006
same,glycan array binding signal (z-score),[8],-0.284
same,glycan array binding signal (z-score),[9],-0.203
same,glycan array binding signal (z-score),[10],5.41
same,glycan array binding signal (z-score),[11],6.22
same,glycan array binding signal (z-score),[12],3.57
same,glycan array binding signal (z-score),[13],0.271
same,glycan array binding signal (z-score),[14],0.224
same,glycan array binding signal (z-score),[15],5.7
same,glycan array binding signal (z-score),[16],14.7
same,glycan array binding signal (z-score),[17],-0.203
same,glycan array binding signal (z-score),[18],-0.305
same,glycan array binding signal (z-score),[19],-0.017
same,glycan array binding signal (z-score),[20],-0.102
same,glycan array binding signal (z-score),[21],-0.034
same,glycan array binding signal (z-score),[22],7.18
same,glycan array binding signal (z-score),[23],-0.356
same,glycan array binding signal (z-score),[24],-0.105
same,glycan array binding signal (z-score),[25],1.53
same,glycan array binding signal (z-score),[26],-0.026
